Results as given in paper PMC5540273 (PLoS ONE, 2017).

What was measured:
Conditions in all cases: concentration: 1 μM,replicates: in singlicate; n = 1
CDC2L2 = tested on: CDC2L2
CDC2L5 = tested on: T1, CDC2L5
T1 construct: gene CDK13

CDK11 = tested on: T2, CDK11
T2 construct: gene CDK19

CDK2 = tested on: CDK2
CDK3 = tested on: CDK3
CDK4-cyclinD1 = tested on: CDK4-cyclinD1
CDK4-cyclinD3 = tested on: CDK4-cyclinD3
CDK4 = tested on: CDK4
CDK5 = tested on: CDK5
CDK7 = tested on: CDK7
CDK8 = tested on: CDK8
CDK9 = tested on: CDK9
CDKL1 = tested on: CDKL1
CDKL2 = tested on: CDKL2
CDKL3 = tested on: CDKL3
CDKL5 = tested on: CDKL5
CHEK1 = tested on: CHEK1
CHEK2 = tested on: CHEK2
CIT = tested on: CIT
CLK1 = tested on: CLK1
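Note: KINOMEscan kinase panel screen.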

| SMILES | %Inh (CDC2L2) | %Inh (CDC2L5) | %Inh (CDK11) | %Inh (CDK2) | %Inh (CDK3) | %Inh (CDK4-cyclinD1) | %Inh (CDK4-cyclinD3) | %Inh (CDK4) | %Inh (CDK5) | %Inh (CDK7) | %Inh (CDK8) | %Inh (CDK9) | %Inh (CDKL1) | %Inh (CDKL2) | %Inh (CDKL3) | %Inh (CDKL5) | %Inh (CHEK1) | %Inh (CHEK2) | %Inh (CIT) | %Inh (CLK1) |
| --- | --- | --- | --- | --- | --- | --- | --- | --- | --- | --- | --- | --- | --- | --- | --- | --- | --- | --- | --- | --- |
| CCn1c(-c2nonc2N)nc2cncc(Br)c21 [SB-738004] | 13% | 18% | 14% | 1% | 3% | 43% | 0% | 36% | 0% | 48% | 50% | 4% | 2% | 0% | 0% | 0% | 0% | 41% | 0% | 22% |
| C[C@@H](Oc1cc(-n2cnc3cc(-c4ccncc4)ccc32)sc1C(N)=O)c1ccccc1Cl [GSK479719] | 0% | 0% | 0% | 42% | 29% | 0% | 21% | 0% | 0% | 1% | 12% | 4% | 21% | 33% | 0% | 0% | 4% | 0% | 24% | 73% |
| CC(=O)c1c(-c2ccncc2)[nH]c(-c2ccncc2)c1C [GW493036] | 4% | 0% | 13% | 31% | 53% | 0% | 38% | 0% | 0% | 96.2% | 0% | 87% | 0% | 43% | 16% | 35% | 83% | 0% | 100% | 99.8% |
| Nc1nccc(-c2ccc3c(N)n[nH]c3c2)n1 [GSK1034945] | 4% | 0% | 37% | 0% | 13% | 0% | 0% | 1% | 0% | 0% | 13% | 2% | 10% | 18% | 30% | 0% | 0% | 58% | 54% | 98% |
| CC(=O)Nc1nc2cnc(Nc3cc(NC(=O)c4cccc(CC(C)(C)C#N)c4)ccc3C)nc2s1 | 16% | 66% | 79% | 15% | 0% | 1% | 15% | 45% | 14% | 36% | 67% | 10% | 50% | 99.5% | 41% | 0% | 0% | 28% | 68% | 0% |
| C[C@@H]1CNc2c(sc3ccc4nc(-c5ccc(O)cc5)ccc4c23)C(=O)N1 | 6% | 0% | 37% | 0% | 12% | 30% | 0% | 4% | 25% | 82% | 63% | 67% | 15% | 0% | 5% | 0% | 0% | 54% | 54% | 97.3% |
| O=c1[nH]cc(-c2ccc(O)cc2)c2sc(-c3ccncc3)cc12 [GSK1033723] | 12% | 0% | 0% | 0% | 1% | 0% | 0% | 31% | 0% | 0% | 27% | 6% | 7% | 9% | 0% | 0% | 0% | 10% | 45% | 95.7% |
| CC(=O)Nc1ccc(-c2cc3ncnc(SCC(=O)O)c3s2)cc1 | 17% | 0% | 26% | 12% | 4% | 16% | 31% | 0% | 14% | 40% | 0% | 85% | 16% | 0% | 26% | 18% | 1% | 26% | 0% | 31% |
| Cc1ccc(C(=O)Nc2ccc(Oc3ccc4nc(NC(=O)C5CC5)cn4c3)c(F)c2)c(=O)n1-c1ccccc1 | 7% | 0% | 88% | 1% | 36% | 21% | 0% | 0% | 0% | 76% | 87% | 0% | 41% | 99.6% | 0% | 0% | 0% | 0% | 36% | 0% |
| CN(c1ccc2c(c1)nc(NCc1ccc(F)cc1)n2C)c1ccnc(Nc2ccc(CS(C)(=O)=O)cc2)n1.Cl [GW813244] | 92.6% | 0% | 26% | 5% | 6% | 0% | 10% | 22% | 0% | 31% | 2% | 57% | 30% | 40% | 20% | 0% | 0% | 0% | 86% | 13% |
